PubChem BioAssay AID2384 (Southern Research Specialized Biocontainment Screening …, 2010)
In all, about 2,300 compounds went through this assay and about 1,100 (48%) were called active. The rule behind the calls is not given here. The set was probably picked from earlier hits. The list shows a part of the results. Results with a measured potency or affinity are listed apart.

Assay: S. typhi counter-screen signal inhibition – fluorescence, 4 h, counter-screen for PhoP regulon inhibitor project, dose response (AID 2384)
Conditions: S. typhi GFP reporter counter-screen; series mostly up to 150 µM

Question: With `Clc1ccc(OCc2nc(-c3ccc(Br)o3)no2)cc1` as the molecule, how does the inhibition read?
Answer: inactive

Question: Which inhibition does the source give for `CCOc1ccc(-c2ccc(SCC(=O)N3CCOCC3)nn2)cc1` here?
Answer: inactive

Question: For `NC(=O)c1ccc[n+]([C@H]2O[C@@H](COP(=O)([O-])OP(=O)(O)OC[C@H]3O[C@@H](n4cnc5c(N)ncnc54)[C@H](O)[C@@H]3O)[C@H](O)[C@@H]2O)c1`, which inhibition is on record?
Answer: inactive

Question: For `CN1CCCN(C(=O)COc2ccc(F)cc2Cl)CC1`, which inhibition is on record?
Answer: inactive

Question: For `Cc1cc(NC(=O)COC(=O)c2cccc(S(=O)(=O)N(C)C3CCCCC3)c2)no1`, which inhibition is on record?
Answer: inactive

Question: For `COC(=O)c1sccc1NC(=S)NCc1ccc(Cl)cc1`, which inhibition is on record?
Answer: inactive

Question: Which inhibition does the source give for `COC(=O)CNc1n[nH]c(=S)[nH]c1=O` here?
Answer: inactive

Question: With `NC1=C(Br)C(=O)c2ccccc2C1=O` as the molecule, how does the inhibition read?
Answer: inactive

Question: With `C/[N+]([O-])=C1\Cc2ccccc2C1=O` as the molecule, how does the inhibition read?
Answer: inactive

Question: Which inhibition does the source give for `Clc1ccc2c(NCc3ccccn3)ccnc2c1` here?
Answer: inactive

Question: Which inhibition does the source give for `O=C(NCc1cccs1)C(=O)NCC(c1ccco1)N1CCN(c2ccc(F)cc2)CC1` (configuration not stated) here?
Answer: inactive

Question: With `CCC(=O)N1CCc2cc(S(=O)(=O)NCCCN3CCN(Cc4ccccc4)CC3)ccc21` as the molecule, how does the inhibition read?
Answer: inactive

Question: With `COc1ccc(NC(=O)C(Cc2ccccc2)n2cccc2)cc1` (configuration not stated) as the molecule, how does the inhibition read?
Answer: inactive

Question: Which inhibition does the source give for `CC(C)NC(=O)c1cc(-c2ccc(Br)cc2)on1` here?
Answer: inactive

Question: For `CC(=O)NCc1ccc(C(=O)CCl)cc1`, which inhibition is on record?
Answer: inactive

Question: With `Cc1c(C)n(C)c2ccc(C(=O)NCc3cccs3)cc12` as the molecule, how does the inhibition read?
Answer: inactive

Question: For `O=C(NCCCN1CCOCC1)C(C(=O)c1ccccc1)n1ccccc1=O` (configuration not stated), which inhibition is on record?
Answer: inactive

Question: For `COc1ccc(Cl)cc1NC(=O)CCN1CCOCC1`, which inhibition is on record?
Answer: inactive

Question: Which inhibition does the source give for `CCCC1(c2ccccc2)NC(=O)N(CC(=O)Nc2cc(S(=O)(=O)N3CCOCC3)ccc2Cl)C1=O` (configuration not stated) here?
Answer: inactive

Question: With `COc1ccc(C(=O)C2CCN(CC(=O)Nc3cc(C)cc(C)c3)CC2)cc1` as the molecule, how does the inhibition read?
Answer: inactive

Question: For `COCCNC(=O)c1cccc(OC2CCN(Cc3ccccc3C)CC2)c1`, which inhibition is on record?
Answer: inactive

Question: Which inhibition does the source give for `Cc1ccc(C)c(NC(=O)CSc2nnc([C@@H](N)Cc3c[nH]c4ccccc34)o2)c1` here?
Answer: inactive

Question: For `O=C(O)c1ccc(CSc2nnnn2C2CCCCC2)cc1`, which inhibition is on record?
Answer: inactive

Question: With `COCCNC(=O)CN(C(=O)CCC(=O)Nc1ccccn1)c1ccc(F)c(Cl)c1` as the molecule, how does the inhibition read?
Answer: inactive

Question: For `COCCN1C(=O)C(=O)/C(=C(/O)c2cccc(OC)c2)C1c1ccncc1` (configuration not stated), which inhibition is on record?
Answer: inactive

Question: For `Cc1ccc(CCN2C(=O)CCC2(C)C(=O)NC2CCCC2)cc1` (configuration not stated), which inhibition is on record?
Answer: inactive

Question: With `FC(F)(F)c1ccccc1NC1=NCCC1` as the molecule, how does the inhibition read?
Answer: inactive

Question: For `CCN(CC)CC#CC(C)OCOCC#CCOC` (configuration not stated), which inhibition is on record?
Answer: inactive

Question: For `Cc1ccc2[nH]cc(CCNC(=O)c3cccnc3)c2c1`, which inhibition is on record?
Answer: inactive

Question: For `Cc1cc(C)cc(CSc2nnc(C)c(=O)[nH]2)c1`, which inhibition is on record?
Answer: inactive

Question: With `COC(=O)c1c(-c2cccc(C)c2)csc1N` as the molecule, how does the inhibition read?
Answer: inactive

Question: Which inhibition does the source give for `COC(=O)c1cc2ccsc2n1CC(=O)N(C)c1ccccc1` here?
Answer: inactive
